Screening results as filed in PubChem BioAssay.
NR3A LBD binder: binders of NR3A ligand-binding domain, primary screen, biophysical, differential scanning fluorimetry, uHTS; NR3A LBD differential scanning fluorimetry, Tm shift; 0% = protein alone, 100% = glycine-bound protein; 340,000 tested, 2.5% active; Tm shift relative to glycine control, % at 25 µM; Glutamate receptor ionotropic, NMDA 3A (GRIN3A) ligand-binding domain;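 active = melting temperature shift of at least 10% of the positive control shift, at one fixed dose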
proKLK7 act: proKLK7 zymogen activators, primary screen, biochemical, fluorescence intensity; purified proKLK7, EDANS-DABCYL substrate fluorescence; 100% is mature enzyme control, 0% vehicle; AID 652039, 2013; Kallikrein-7 (Homo sapiens), P49862; activation, % at 7 µM; 370,000 tested, 0.9% active;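 active = activation above the mean of all tested compounds plus 3 SD, computed per campaign excluding outliers beyond control limits, cut at about 13% in these data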
Target sequence (P49862 whole entry, looked up): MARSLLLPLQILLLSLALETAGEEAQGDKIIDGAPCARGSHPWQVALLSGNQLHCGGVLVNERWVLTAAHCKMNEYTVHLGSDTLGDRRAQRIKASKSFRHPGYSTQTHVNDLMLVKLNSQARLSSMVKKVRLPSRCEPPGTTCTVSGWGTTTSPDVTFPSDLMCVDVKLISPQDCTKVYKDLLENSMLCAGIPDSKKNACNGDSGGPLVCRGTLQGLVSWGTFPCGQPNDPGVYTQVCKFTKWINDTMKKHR
rCAG RNA binder: binders of r(CAG) RNA repeats, primary screen, biochemical, fluorescence; 370,000 tested, 1.3% active; r(CAG) RNA repeat, TO-PRO-1 dye displacement fluorescence; inhibition, % at 3 µM;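 active = inhibition above the plate cutoff, the mean of all test compounds on that plate plus 3 SD, cut at about 35% in these data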;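 also: higher means more dye released from RNA so lower well fluorescence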
ADAM17 inh: ADAM17 inhibitors, primary screen, biochemical, QFRET. 370,000 tested, 0.83% active. recombinant ADAM17, EDANS/DABCYL FRET peptide cleavage. inhibition, % at 6.95 µM. AID 720648, 2013. Disintegrin and metalloproteinase domain-containing protein 17 (Homo sapiens), P78536;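 active = inhibition above the mean of compounds lying between control limits plus 3 SD, set per campaign, cut at about 8.5% in these data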
AHR act: AHR activators, primary screen, cell-based, luminescence, luciferase reporter, human. 320,000 tested, 2.5% active. AHR-responsive luciferase reporter cells. AID 2796, 2010. activation, % at 5 µM; in the data active = activation above about 47%
ADAM10 inh: human ADAM10 inhibitors, primary screen, biochemical, QFRET, HTS | Disintegrin and metalloproteinase domain-containing protein 10 (Homo sapiens), O14672 | recombinant ADAM10, EDANS/DABCYL FRET peptide cleavage, 3 h | inhibition, % at 7 µM | 370,000 tested, 0.62% active;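 active = inhibition above a per-campaign cutoff equal to the mean of compounds falling between control-based bounds plus 3 SD, cut at about 20% in these data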
Of the large screens only hits and unclear results are named; the others gave an inactive call. The list is not random: actives were taken first. Their share in the collection is about 7%.

Cc1ccc(NC(=O)NCc2nc3ccccc3n2C)cc1	none
CC1(C)CC(=O)c2cc(C(=O)O)c(=O)n(-c3ccccc3)c2C1	none
COC(=O)N1C[C@H](OC)[C@H]2C[C@@H]1c1ccccc1O2	none (no result: NR3A LBD binder, AHR act)
O=C(CCc1c[nH]c2ccccc12)N/N=C/c1ccc2c(c1)OCO2	AHR act 53
CC(C)(C)c1ccc(-c2nnc(SCC3CCCCO3)n2-c2ccc(Cl)cc2)cc1 (configuration not stated)	none (no result: NR3A LBD binder, AHR act)
COc1ccccc1NC(=O)c1ccc(COc2ccccc2OC)o1	none
O=S(=O)(c1ccccc1)N1CCN(S(=O)(=O)c2ccc3c(c2)OCCO3)CC1	none (no result: NR3A LBD binder, proKLK7 act, rCAG RNA binder, AHR act)
O=C(Nc1ccc2c(c1)OCO2)[C@@H]1[C@@H]2C(=O)N(C3CCCCC3)C(=O)[C@@H]2C2c3ccccc3C=CN21 (some centres not stated)	AHR act 53 (no result: NR3A LBD binder)
COc1cc2c(cc1NC(=S)Nc1cccc(C)c1)oc1ccccc12	NR3A LBD binder 26, AHR act 84
N#Cc1cccc(NC(=O)CSc2nnc(-c3n[nH]c4ccccc34)o2)c1	NR3A LBD binder 70.8
COc1ccc(-c2cn3ccccc3n2)cc1OC	AHR act 61
Cc1c(C=O)c2ccccn2c1C(=O)c1ccccc1	none
Cc1ccc(NC(=O)Nc2cccnc2)cc1Cl	NR3A LBD binder 31 (no result: AHR act)
O=C(Nc1cccc(Cl)c1)c1csc(-c2ccccc2)n1	AHR act 93
O=C(Nc1ccc(Cl)c(Cl)c1)c1csc(-c2ccccc2)n1	AHR act 74
CC(=O)Nc1ccc(N2C(C(C)=O)=NN(c3ccc(Cl)cc3)C2c2sccc2C)cc1 (configuration not stated)	AHR act 66
COC(=O)[C@]12C[C@H](CC(=O)NCC3CCCCC3)C(=O)N(Cc3cccc4ccccc34)C1=C[C@H](C1CCCC1)O[C@@H]2C	none (no result: NR3A LBD binder, AHR act)
O=C(CN1CCN(S(=O)(=O)c2ccc(Cl)cc2)CC1)Nc1ccc(N2CCOCC2)cc1	NR3A LBD binder 10
CC(C)=CCc1c2c(c(O)c3c(=O)c4c(oc13)-c1cc(O)c(O)cc1OC4C=C(C)C)C=CC(C)(C)O2 (configuration not stated)	NR3A LBD binder 22 (no result: proKLK7 act, rCAG RNA binder, ADAM17 inh, ADAM10 inh)
CCOC(=O)COc1ccc(/C=C/[N+](=O)[O-])c(OCC(=O)OCC)c1	ADAM17 inh 9.1
OCC1OC(C(N=Nc2ccccc2)=NNc2ccccc2)C(O)C1O (configuration not stated)	none (no result: NR3A LBD binder, AHR act)
O=S(=O)(Nc1cc2nc3ccccc3nc2n1Cc1ccccc1)c1ccc(Cl)cc1	NR3A LBD binder 12
c1ccc(-c2nc(-c3ccncc3)n[nH]2)nc1	none
Nc1nccc(-c2cccs2)n1	none
CC(C)=CCc1c(-c2ccc(O)cc2O)oc2c3c(cc(O)c2c1=O)OC(C)(C)C=C3	NR3A LBD binder 27 (no result: proKLK7 act, rCAG RNA binder, ADAM17 inh, ADAM10 inh)
Cc1ccc(C)c(OCC(O)CN2CCCCC2C)c1 (configuration not stated)	AHR act 48
CCn1c2ccc(Cl)cc2c2nc3ccccc3nc21	AHR act 52.9
Cc1ccc(C)c(N2CCN(S(=O)(=O)c3ccc4c(c3)NC(=O)CC(=O)N4)CC2)c1	none
COc1cc(NC(=O)c2oc3ccccc3c2C)ccc1NC(=O)c1ccco1	NR3A LBD binder 24
C=CCOC(=O)Nc1c(C(=O)OC)[nH]c2ccccc12	AHR act 57
Cc1nn2c(-c3ccccc3)nnc2c2ccccc12	none
O=C(N/N=C/c1cc([N+](=O)[O-])ccc1O)c1cc(-c2ccccc2)nc2ccccc12	NR3A LBD binder 21
CC(=O)Nc1ccc(NC(=O)CSc2nnc(NC(=O)C3CC3)s2)cc1	none
O=C(NCCCc1ccccc1)OC1CC2CC1[C@H]1CCCCN1C2 (some centres not stated)	none (no result: NR3A LBD binder, AHR act)
O=C(CSc1nnc(-c2ccc(O)cc2)o1)Nc1cccc(O)c1	NR3A LBD binder 17.7
CCC1(c2ccccc2)NC(=O)N(CC(=O)Nc2ccc(OC)nc2)C1=O (configuration not stated)	none
Cc1ccc(/C=C2\C(=N)N3N=C(CC(=O)N4CCOCC4)SC3=NC2=O)o1	none
C#CCOCCOCCOCCNc1nc(N2CCN(C(=O)CCCCCCCCCCNC(=O)[C@H](CCCCN)n3cc(CCO)nn3)CC2)nc(N2CCN(C(=O)CCCCCCCCCCNC(=O)[C@H](CCCN=C(N)N)n3cc(C[C@@H](C)CC)nn3)CC2)n1	NR3A LBD binder 26 (no result: proKLK7 act, rCAG RNA binder, ADAM17 inh, ADAM10 inh)
O=C(CCl)N1CCN2C(=O)c3ccccc3C12c1ccc(Cl)cc1 (configuration not stated)	none
O=C(c1cccc(I)c1)N1CCC(Oc2cccnc2)CC1	none (no result: NR3A LBD binder, AHR act)
CCNC(=O)N1CCC(c2nc3ccccc3s2)CC1	none
O=C(Nc1nccs1)c1ccc2ccccc2n1	AHR act 50
CC(NC(=O)c1ccco1)C(=O)N1CCN(C(c2ccccc2)c2ccccc2)CC1 (configuration not stated)	NR3A LBD binder 11
COc1cccc(/C=N/NC(=O)c2cc3cc([N+](=O)[O-])ccc3s2)c1O	NR3A LBD binder 12
O=C(Cc1cccs1)Nc1ccc(-c2nnc(-c3ccco3)o2)cc1	none
Cn1c(CN2CCCCC2)nc2cc([N+](=O)[O-])ccc21	AHR act 67
Oc1ccc(/C=N/Nc2ncc(Br)cn2)c(O)c1	NR3A LBD binder 31
C=CCN=C1NC(c2ccccc2)C(C(=O)OC)=C(C)N1C (configuration not stated)	none (no result: NR3A LBD binder, AHR act)
CC(=O)Nc1sc(N/N=C/c2ccc(N(C)C)cc2)nc1-c1ccc(C)cc1	none (no result: AHR act)
Nc1nc(-c2ccccc2)ns1	NR3A LBD binder 13 (no result: AHR act)
Brc1ccccc1-n1nnc(-c2nccs2)n1	none
C=CCn1c(SCc2nc3ccccc3c(=O)[nH]2)nc2ccccc2c1=O	AHR act 60
Cc1cnc(C(=O)OCC(=O)Nc2cc(-c3ccccc3)nn2-c2ccccc2)cn1	none
CC(C)c1nnc(SCC(=O)Nc2ccc3c(c2)OCCO3)n1C	none
CCCn1c(N)c(N(CCOC)C(=O)COC(=O)COc2c(C)cc(C)cc2C)c(=O)[nH]c1=O	none (no result: NR3A LBD binder, AHR act)
CCOc1ccc(/C=N/n2c(COc3ccccc3)n[nH]c2=S)cc1OC	NR3A LBD binder 15
CC(C)C(=O)Nc1ccc(NC(=S)NC(=O)c2cc3ccccc3o2)cc1	NR3A LBD binder 16.6
CC(C)CN1C(=O)N2CCc3ccccc3C2CS1(=O)=O (configuration not stated)	none (no result: NR3A LBD binder, AHR act)
COc1cccc(Nc2nnc(SCC3CCCCO3)s2)c1 (configuration not stated)	AHR act 51
O=C(CSc1nnc(-c2cccnc2)n1Cc1ccco1)Nc1ccc(Cl)cc1	none (no result: NR3A LBD binder, AHR act)
Cc1ccc(Oc2nc(-c3ccccc3)ncc2S(=O)(=O)c2ccc(C)cc2)cc1	NR3A LBD binder 11
